The whole screen tested about 52,000 compounds, of which about 4,300 (8.3%) were called active. Cut-off read from the data, not from the text of the source: active = survival mostly below about 52% (no sharp cut-off); inactive = mostly above about 56%. What follows is part of a selection rich in actives, with near analogues and random picks from the rest.
system: DeltatarO mutant; assay: S. aureus survival, RN4220 and DeltatarO strains – OD600, teichoic acid synthesis inhibitors, primary screen (AID 463173); details: S. aureus RN4220 wild type/DeltatarO growth, OD600, 18 h, hits give low values, screened at 18.75 µg/mL (by protocol)

| Structure (SMILES) | survival |
| --- | --- |
| COc1ccc(C(=O)n2cnnc2N)cc1 | 103% (inactive) |
| Cc1ccc(SCCNC(=O)CN(c2cccc(C)c2C)S(C)(=O)=O)cc1 | 57% (inactive) |
| COc1ccc(/C=C(\C#N)c2nc3ccccc3n2C)c(OC)c1 | 29% (active) |
| COC(=O)c1ccc(C(=O)OC)c(NC(C)=O)c1 | 73% (inactive) |
| COc1ccc(C(=O)Nc2nnc(S(=O)(=O)N3CCOCC3)s2)cc1 | 99% (inactive) |
| CCc1c(C)nc2cc(-c3ccc(OC)c(OC)c3)nn2c1NCC(C)(C)CN(C)C | 98% (inactive) |
| CCCS(=O)(=O)N1CCCC(C(=O)NCCOC)C1 (centres undefined) | 55% (inactive) |
| CCOC(=O)c1c(S(=O)(=O)N2CCCC(C(=O)NCc3ccccc3Cl)C2)c(C)n(C)c1C (centres undefined) | 122% (inactive) |
| N#Cc1ccc(NC(=O)c2ccc3c(c2)nnn3C2CCCC2)cc1 | 126% (inactive) |
| O=C(Oc1c(Cl)cc(Cl)c2cccnc12)N1CCCCCC1 | 112% (inactive) |
| COc1ccccc1NC(=O)c1ccc(CN2C(=O)C(C)=C(c3ccc(C)c(C)c3)S2(=O)=O)cc1 | 83% (inactive) |
| CCOC(=O)c1ccc2c(c1)N(Cc1ccc(F)cc1Cl)C(=O)c1ccccc1S2(=O)=O | 90% (inactive) |
| Cc1ccc(O)c(NC(=O)CCSc2nc(-c3ccco3)cc(C(F)(F)F)n2)c1 | 28% (active) |
| Cc1ccc2oc(-c3cccc(NC(=O)c4cccc5c(Br)cccc45)c3)nc2c1 | 153% (inactive) |
| Cc1cccc(CC(=O)Nc2c(C(=O)Nc3cccc(F)c3)oc3ccccc23)c1 | 57% (inactive) |
| CCOCCCNC(=O)C1CCCN(c2ncnc3onc(C)c23)C1 (centres undefined) | 68% (inactive) |
| CCN(CC)C(=O)c1c(NC(=O)c2cccc(C)c2)sc2c1CCC(C)C2 (centres undefined) | -1% (active) |
| O=C(Cn1c2ncccc2c(=O)n1-c1ccccc1)Nc1cccc(C(F)(F)F)c1 | 67% (inactive) |
| O=C(Cn1c(-c2ccccc2)noc1=O)Nc1cccc(Cl)c1Cl | 98% (inactive) |
| Cc1ccc2occ(CC(=O)Nc3nnc(C(C)C)s3)c2c1 | 70% (inactive) |
| Cc1nc(-c2cccc(NC(=O)Nc3ccccc3C(F)(F)F)c2)no1 | 130% (inactive) |
| COCCNc1c(-c2ccccc2)nc2cc(C)ccn12 | 69% (inactive) |
| CC1=C(C)C(=O)N(c2ccccn2)C1=O | 93% (inactive) |

| Structure (SMILES) | survival |
| --- | --- |
| Cc1cc(C)nc(-n2nc(C)c3c2N(Cc2ccccc2F)C(=O)CC3c2ccc(Cl)cc2)n1 (centres undefined) | 100% (inactive) |
| CC(C)c1ccc(NC(=O)Cn2c(=O)n(CCc3ccccc3)c(=O)c3ccccc32)cc1 | 82% (inactive) |
| Cc1ccc(-c2nc(CS(=O)CC(=O)N3CCN(c4ccccc4)CC3)c(C)o2)cc1 (centres undefined) | 62% (inactive) |
| CCOc1ccc(-c2c(C)nn3c(-c4ccccc4)c(C(=O)NCCOC)cnc23)cc1OCC | -5% (active) |
| O=c1oc2ccccc2cc1-c1cn2cc(Cc3ccccc3F)sc2n1 | 49% (active) |
| Cn1cc(CN(C(=O)Nc2ccc(Cl)c(Cl)c2)C2CCCCC2)c2ccccc21 | 51% (inactive) |
| O=C(COc1ccccc1F)Nc1ccc2nc(SCC(=O)N3CCOCC3)sc2c1 | 79% (inactive) |
| Cc1ccc(O)c(-c2n[nH]c3c2C(c2ccc(F)cc2)N(Cc2ccco2)C3=O)c1 (centres undefined) | 2% (active) |
| O=S(=O)(NCCc1nnc2ccc(SCc3ccc(Cl)cc3Cl)nn12)c1ccccc1 | 37% (active) |
| CCOC(=O)c1ccc(NC(=O)C(CC)Sc2nc3ncccc3o2)cc1 (centres undefined) | 81% (inactive) |
| COc1ccc(NC(=O)c2cnn(-c3ccc(F)cc3F)c2C2CCN(C(=O)OC(C)(C)C)CC2)cc1Cl | 72% (inactive) |
| Cc1nc2ccc(S(=O)(=O)CCC(=O)Nc3ccc(C)c(C)c3)cc2s1 | 107% (inactive) |
| COC(=O)c1ccccc1NC(=O)CCC(=O)N1CCOc2ccccc21 | 65% (inactive) |
| COc1ccc2[nH]c(=O)c(CN(Cc3cccs3)S(=O)(=O)c3cccc4nsnc34)cc2c1 | 113% (inactive) |
| CN1CCc2nc3sc(C(=O)Nc4c(F)cccc4F)c(N)c3cc2C1 | 153% (inactive) |
| Cc1cc(C)n(-c2nc(C)c(C)c(=O)n2CC(=O)Nc2cccc([N+](=O)[O-])c2)n1 | 52% (active) |
| O=C(Cn1nc2c(cc1=O)CCCC2)NCc1ccccc1 | 105% (inactive) |
| CCOc1ccc(C(=O)c2cn(CC(=O)Nc3ccc(OC)cc3)c3cc4c(cc3c2=O)OCO4)cc1 | 69% (inactive) |
| COc1ccc(C)cc1Nc1cc(C)nc(C)n1 | 66% (inactive) |
| Cc1ccc(NC(=O)/C(C#N)=C\c2ccc(Cl)cc2Cl)cc1C | 29% (active) |
| Cc1cccc(NC(=O)CN2c3ccccc3S(=O)(=O)c3ccccc32)c1C | 0% (active) |
| O=C(CSC1=NC2CCCCC2N1)N1CCOCC1 (centres undefined) | 83% (inactive) |
| O=C(CC1SC(=NC2CCCCC2)NC1=O)Nc1ccccc1 (centres undefined) | 89% (inactive) |

| Structure (SMILES) | survival |
| --- | --- |
| O=C(CCSCc1ccc(Cl)cc1)NCc1ccc(F)cc1Cl | 88% (inactive) |
| Cc1ccc(-n2c(C)cc(/C=C3\SC(=O)NC3=O)c2C)cc1 | 95% (inactive) |
| CCOC(=O)C1=C(CS(=O)(=O)c2ccc(F)cc2)NC(=O)NC1c1ccc(OCC)c(OC)c1 (centres undefined) | 119% (inactive) |
| O=C(CCn1cnc2onc(-c3ccc(F)cc3)c2c1=O)Nc1cccc(C(F)(F)F)c1 | 96% (inactive) |
| CNC(=O)C1CCC(Cn2c(=O)c3sccc3n(Cc3ccc(F)cc3)c2=O)CC1 (centres undefined) | 79% (inactive) |
| COc1ccc(OC)c(CCNC(=O)C(C)n2c(C)c3cnn(-c4ccccc4)c(=O)c3c2C)c1 (centres undefined) | 82% (inactive) |
| CCc1ccc2[nH]c(=O)c(CNC3CCCC3)cc2c1 | 86% (inactive) |
| COc1cc(CNCCSc2nnnn2C)ccc1OCc1c(F)cccc1Cl | 58% (inactive) |
| Fc1cccc(Cl)c1Cn1c(-c2cccs2)nc2ccccc21 | 21% (active) |
| O=C(O)CSc1nc2ccc(Cl)cc2[nH]1 | 84% (inactive) |
| O=C(Cn1ncc2c(Cl)cccc21)NCc1cccc(Cl)c1 | 110% (inactive) |
| Cc1ccc(-c2nc(NC(=O)CSc3nc(C)nc4sc5c(c34)CCCC5)ns2)cc1 | 53% (inactive) |
| CCCCSc1ncnc2c1sc1nc(N3CCOCC3)c3c(c12)CCCC3 | 77% (inactive) |
| COc1ccc(CNC(=O)c2ccc3c(c2)N(Cc2cccc(Cl)c2)C(=O)c2ccccc2S3)c(OC)c1 | 83% (inactive) |
| Cn1c(=O)oc2cc(S(=O)(=O)CCC(=O)N3CCN(c4cccc(Cl)c4)CC3)ccc21 | 81% (inactive) |
| Cc1oc2c(c1C(=O)NCCO)CCCC2 | 85% (inactive) |
| Cc1ccc2c(=O)cc(C(=O)N(Cc3ccc(C(C)(C)C)cc3)C3CCS(=O)(=O)C3)oc2c1 (centres undefined) | 35% (active) |
| COc1ccc(CCC(=O)NC2CC(=O)N(c3ccccc3)C2)cc1 (centres undefined) | 126% (inactive) |
| O=C(Nc1ccc(Br)cc1)C1CCCN1S(=O)(=O)c1ccc(F)cc1 (centres undefined) | 66% (inactive) |
| CCOC(=O)c1ccc(NC(=O)c2oc3c(c2C)-c2nn(Cc4ccccc4Cl)cc2CC3)cc1 | 68% (inactive) |
| COC(=O)c1ccc(NC(=O)c2cc3cc4ccc(OC)c(Cl)c4nc3s2)cc1 | 98% (inactive) |
| O=C(c1cc2ccc3cccnc3c2[nH]1)N1CCN(c2ccccc2)CC1 | 75% (inactive) |
| CC(NC(=O)c1ccc2c(c1)N(Cc1ccc(Cl)cc1)C(=O)c1ccccc1S2(=O)=O)c1ccccc1 (centres undefined) | 90% (inactive) |

| Structure (SMILES) | survival |
| --- | --- |
| CSc1ncc(C(=O)Nc2ccccc2C(F)(F)F)c(-c2ccccc2)n1 | 117% (inactive) |
| Cc1cc(C)cc(NC(=O)c2sc3nc4n(c(=O)c3c2C)N=C(c2ccccc2)CS4)c1 | 69% (inactive) |
| CCN(CC)c1ccc2cc(C(=O)Nc3cccc(OC)c3)c(=O)oc2c1 | 75% (inactive) |
| COc1ccc(CCNC(=O)Cn2c(=O)n(-c3ccc(C)c(C)c3)c(=O)c3c(C)c(C)sc32)cc1OC | 64% (inactive) |
| O=C(COc1ccccc1Cl)Nc1ccc2oc(-c3ccccc3F)nc2c1 | 67% (active) |
| COc1ccc(-c2nc3ccccc3o2)cc1NC(=O)c1ccc(-c2ccc(C)c(Cl)c2)o1 | 41% (active) |
| COC(=O)C1(CO)NC(c2ccc(Cl)cc2)C2C(=O)N(C)C(=O)C21 (centres undefined) | 66% (inactive) |
| Cc1cccc(N2C(=O)CS/C2=N/NC(=O)c2cccc(Cl)c2)c1 | 97% (inactive) |
| Cc1nn(C)c2c1c(-c1ccccc1)cc(=O)n2Cc1c(F)cccc1Cl | -5% (active) |
| CCCCN(CCCC)CCNC(=O)c1cn(CC)c2ccc(S(=O)(=O)N(C)C3CCCCC3)cc2c1=O | 144% (inactive) |
| CCOC(=O)c1c(C)oc2ncnc(Nc3ccc(OC)cc3OC)c12 | 97% (inactive) |
| COc1ccc(Cn2c(=O)c3oc4ccccc4c3n(Cc3cccc(C(F)(F)F)c3)c2=O)cc1 | 73% (inactive) |
| COc1ccc(CN=C(N)N=C(N)N)cc1 | 95% (inactive) |
| CCn1c(=O)c2sccc2n2c(CCC(=O)Nc3ccc(OC)cc3OC)nnc12 | 82% (inactive) |
| O=C(c1cc(-c2ccccc2O)on1)N1CCCCC1 | 40% (active) |
| CCS(=O)(=O)N1CCN(Cc2ccccc2)CC1 | 72% (inactive) |
| CCOC(=O)C1CCCN(C(=O)c2nn(-c3ccc(C)cc3)c(=O)c3c2c2ccccc2n3C)C1 (centres undefined) | 90% (inactive) |
| COc1ccc(-c2nnc(SCC(=O)Nc3cccc(Cl)c3C)nc2-c2ccc(OC)cc2)cc1 | 89% (inactive) |
| CCCS(=O)(=O)Nc1cccc(-c2cn3ccsc3n2)c1 | 134% (inactive) |
| CC(C)C(=O)N1C2CCC1CC(O)(c1ccccc1F)C2 (centres undefined) | 86% (inactive) |

From PubChem BioAssay AID463173 (ICCB-Longwood Screening Facility, Harvard Medical School, 2010)
